Source: PubChem BioAssay (NCATS)
Results filed as inconclusive are left out. A call without a number means that no potency is given here. Activity calls are given as the source filed them. Calls come from the whole dose curve; as a rule, active = well fitted curve in the direction sought with a large enough effect; inconclusive = small, poorly fitted or top-dose-only effect, or another doubt; inactive = no such curve, though single readings can be large; an effect the other way counts as inactive or inconclusive.

These compounds were tested against M-phase phosphoprotein 8 (Homo sapiens) (UniProt Q99549) (assay: qHTS Validation Assay for Inhibitors for MPP8 Chromodomain Interactions with Methylated Histone Tails (AID 488949; note: nearly all actives have a fitted effect of over 55% in size; note: potency is the fitted concentration of half-maximal effect)). Conditions: AlphaScreen MPP8 binding to H3K9me3 peptide; series mostly up to 114 µM.
M-phase phosphoprotein 8 (Homo sapiens), sequence (Q99549 whole entry, looked up): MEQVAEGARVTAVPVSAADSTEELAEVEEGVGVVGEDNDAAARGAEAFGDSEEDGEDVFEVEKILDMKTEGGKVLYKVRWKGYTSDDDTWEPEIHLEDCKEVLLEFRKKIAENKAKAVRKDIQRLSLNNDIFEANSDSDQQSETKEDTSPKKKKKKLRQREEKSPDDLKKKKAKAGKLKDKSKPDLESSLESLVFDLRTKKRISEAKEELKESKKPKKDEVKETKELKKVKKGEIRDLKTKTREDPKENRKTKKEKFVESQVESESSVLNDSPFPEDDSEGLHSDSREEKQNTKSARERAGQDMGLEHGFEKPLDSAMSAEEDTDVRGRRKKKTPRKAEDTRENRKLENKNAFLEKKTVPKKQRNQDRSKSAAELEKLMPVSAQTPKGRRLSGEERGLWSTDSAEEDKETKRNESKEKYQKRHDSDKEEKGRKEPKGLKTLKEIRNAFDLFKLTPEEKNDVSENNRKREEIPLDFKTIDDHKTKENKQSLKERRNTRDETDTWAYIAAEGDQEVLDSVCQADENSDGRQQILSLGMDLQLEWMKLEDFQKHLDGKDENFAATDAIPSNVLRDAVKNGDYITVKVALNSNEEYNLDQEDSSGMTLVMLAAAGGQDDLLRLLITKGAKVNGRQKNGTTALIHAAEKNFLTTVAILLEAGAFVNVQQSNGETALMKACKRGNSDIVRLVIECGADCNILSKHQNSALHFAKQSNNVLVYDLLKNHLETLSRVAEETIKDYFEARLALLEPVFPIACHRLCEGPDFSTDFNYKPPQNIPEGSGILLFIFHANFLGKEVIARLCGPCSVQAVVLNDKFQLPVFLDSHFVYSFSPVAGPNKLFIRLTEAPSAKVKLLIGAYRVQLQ
Method in brief: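 MPP8 (50 nM) was preincubated with biotinylated H3(1-18)K9me3 peptide (50 nM) in PBS pH 7.4, 0.01% Tween-20 for 30 min at room temperature, then with compounds for 30 min; binding was detected by AlphaScreen.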

SMILES | Potency
CC(N)=NCc1cccc(CN)c1 | inactive
O=C(O)c1cc(=O)c2ccc(Cl)cc2[nH]1 | inactive
NCCCCCCNS(=O)(=O)c1cccc2c(Cl)cccc12 | inactive
CCCn1c(=O)c2[nH]c(-c3ccc(OCC(=O)Nc4ccc(C#N)cc4)cc3)nc2n(CCC)c1=O | inactive
CN(C)CCCCSC(=N)N | 50.1 µM (active)
Cn1cnc2c(NC3CCCC3)ncnc21 | inactive
NC(CCC(=O)NCS(=O)(=O)O)C(=O)O (stereo not given) | inactive
O=C(OCCN1CCCCC1)c1c[nH]c2ccccc12 | inactive

These compounds were tested against Transient receptor potential cation channel subfamily V member 1 (Homo sapiens) (UniProt Q8NER1) (assay: HTS Assay for Compounds that Act as Enhancers of the Vanilloid Receptor 1 (AID 488979)). Conditions: TRPV1-expressing cells, enhancer of channel activity, stimulated with capsaicin at EC20; series mostly up to 41.7 µM.
Transient receptor potential cation channel subfamily V member 1 (Homo sapiens), sequence (Q8NER1 whole entry, looked up): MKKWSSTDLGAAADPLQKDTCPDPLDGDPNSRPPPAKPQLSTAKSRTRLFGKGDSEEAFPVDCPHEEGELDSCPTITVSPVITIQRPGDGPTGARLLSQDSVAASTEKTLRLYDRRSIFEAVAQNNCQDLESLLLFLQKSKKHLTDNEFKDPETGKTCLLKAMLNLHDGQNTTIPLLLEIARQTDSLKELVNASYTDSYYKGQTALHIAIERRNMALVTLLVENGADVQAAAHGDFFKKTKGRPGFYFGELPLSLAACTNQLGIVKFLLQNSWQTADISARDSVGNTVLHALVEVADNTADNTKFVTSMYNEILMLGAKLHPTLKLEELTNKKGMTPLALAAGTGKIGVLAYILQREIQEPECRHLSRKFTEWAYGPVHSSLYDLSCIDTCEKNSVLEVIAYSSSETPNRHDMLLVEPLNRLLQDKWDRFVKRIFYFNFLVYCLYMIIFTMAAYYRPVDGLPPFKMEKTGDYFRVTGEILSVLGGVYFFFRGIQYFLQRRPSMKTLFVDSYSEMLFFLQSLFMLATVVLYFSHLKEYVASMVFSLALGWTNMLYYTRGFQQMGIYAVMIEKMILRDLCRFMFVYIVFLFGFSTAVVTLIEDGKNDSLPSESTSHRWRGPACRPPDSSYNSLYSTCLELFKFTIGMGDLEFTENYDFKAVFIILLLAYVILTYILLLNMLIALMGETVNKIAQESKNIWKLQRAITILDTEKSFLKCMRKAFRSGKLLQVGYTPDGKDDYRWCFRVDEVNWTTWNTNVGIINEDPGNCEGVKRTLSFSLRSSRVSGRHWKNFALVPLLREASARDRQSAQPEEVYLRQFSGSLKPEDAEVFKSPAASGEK
Method in brief: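 Calcium influx kinetics via Fluo-8 (480/520 nm) in TRPV1-expressing cells, 2000/well cultured overnight at 35.5C. Compound-alone read 3 min (agonist phase), followed by EC20 capsaicin challenge for 2 min (enhancer phase).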

SMILES | outcome
CC(N)=NCc1cccc(CN)c1 | inactive
O=C(O)c1cc(=O)c2ccc(Cl)cc2[nH]1 | inactive
CCCn1c(=O)c2[nH]c(-c3ccc(OCC(=O)Nc4ccc(C#N)cc4)cc3)nc2n(CCC)c1=O | inactive
CN(C)CCCCSC(=N)N | inactive
Cn1cnc2c(NC3CCCC3)ncnc21 | inactive
NC(CCC(=O)NCS(=O)(=O)O)C(=O)O (stereo not given) | inactive
O=C(OCCN1CCCCC1)c1c[nH]c2ccccc12 | inactive
